The source made the active and inactive calls. The rule behind the calls is not given here.
Target: Pantothenate synthetase (Mycobacterium tuberculosis (strain ATCC 25618 / H37Rv)) (UniProt P9WIL5)
Assay: Coupled enzyme confirmation of inhibitors against recombinant Mtb PanC (AID 375);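 note: 0% = full reaction with vehicle and 100% = no enzyme background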
Conditions: coupled enzyme assay; at 10 µM, hits give high values

Sequence of Pantothenate synthetase (Mycobacterium tuberculosis (strain ATCC 25618 / H37Rv)) (P9WIL5 whole entry, looked up): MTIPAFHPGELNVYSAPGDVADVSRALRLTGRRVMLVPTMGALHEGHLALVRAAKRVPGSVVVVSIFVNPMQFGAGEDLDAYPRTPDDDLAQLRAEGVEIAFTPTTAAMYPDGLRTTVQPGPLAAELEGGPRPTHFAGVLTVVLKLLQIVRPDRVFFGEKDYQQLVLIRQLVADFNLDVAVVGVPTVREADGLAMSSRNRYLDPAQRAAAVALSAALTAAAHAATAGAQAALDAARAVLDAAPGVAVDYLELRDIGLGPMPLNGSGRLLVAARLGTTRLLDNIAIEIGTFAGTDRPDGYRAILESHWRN

SMILES	inhibition
Cc1cc(C)cc(NC(=O)CN(C)S(=O)(=O)c2cnc[nH]2)c1	11% (inactive)
O=c1c2cc(Cl)ccc2[nH]c(=S)n1Cc1ccco1	8% (inactive)
COC(=O)C1=C(C)NC(=O)C1(Nc1ccc(Cl)cn1)C(F)(F)F (centres undefined)	0% (inactive)
CN(C)c1ccc(NC(=O)CSCc2nc3c(nnn3Cc3ccc(F)cc3)c(=O)[nH]2)cc1	3% (inactive)
O=C(CN1C(=O)c2cccc3cccc1c23)NCC1CCCO1 (centres undefined)	5% (inactive)
CCCOc1ccc(N2C(=O)CC(NCCCN3CCC(C(N)=O)CC3)C2=O)cc1 (centres undefined)	4% (inactive)
CCC(=O)Nc1c2c(nn1-c1ccccc1C)CSC2	6% (inactive)
Cc1cc(/C=N\O)c(C)n1-c1ccncc1	0% (inactive)
C=CCn1c(SCC#N)nc2c(c1=O)C(C)(C)Cc1ccccc1-2	0% (inactive)
CCOC(=O)CNC(=O)Nc1nnc(-c2ccc(OCC)cc2)o1	5% (inactive)
CC(=O)Oc1cccc(/C=c2\sc3nc(-c4ccco4)nn3c2=O)c1	8% (inactive)
COC(=O)c1cc(OC)c(OC)cc1NC(=O)CCC1CCCC1	0% (inactive)
O=C(Nc1ccc2c(c1)OCCO2)c1ccco1	5% (inactive)
Cc1ccc(CN2C(=O)CCC2C(=O)NCCCN2CCCC(C)C2)cc1 (centres undefined)	1% (inactive)
Cn1nnc2c(sc3nc(N4CCOCC4)c4c(c32)CCCC4)c1=O	8% (inactive)
CC1CN(S(=O)(=O)c2cccc(C(=O)OCc3cc(=O)oc4cc(O)ccc34)c2)CC(C)O1 (centres undefined)	7% (inactive)
O=S(=O)(NC1CCCCC1NS(=O)(=O)c1ccc(F)cc1)c1ccc(F)cc1 (centres undefined)	0% (inactive)
O=C(COc1ccccc1)Nc1ccc(-c2nnc(-c3ccco3)o2)cc1	2% (inactive)
O=C(CNC1CCCCCC1)Nc1ccc(S(=O)(=O)NC2CC2)cc1	2% (inactive)
CCn1c(CSc2ncccn2)nnc1SCC(=O)N1c2ccccc2CC1C (centres undefined)	6% (inactive)
CN(C)S(=O)(=O)N1CCN(c2cccc(Cl)c2)CC1	0% (inactive)
O=C(c1cccs1)N(Cc1ccco1)Cc1cc2ccccc2[nH]c1=O	0% (inactive)
Cc1nnc(SCC(=O)NCCN2C(=O)CSC2=O)s1	7% (inactive)
CCC(Oc1ccc2ccccc2c1)C(=O)O (centres undefined)	0% (inactive)
O=C(O)Cc1ccc(-c2ccccc2)cc1	0% (inactive)
O=C(CSc1n[nH]c(-c2cccs2)n1)N1CCN(S(=O)(=O)c2ccccc2)CC1	0% (inactive)

SMILES	inhibition
COc1cccc(-c2noc(CCC(=O)NC3CCCCC3)n2)c1	1% (inactive)
CCN(Cc1cc2cc(OC)ccc2[nH]c1=O)C(=O)c1ccncc1	4% (inactive)
O=c1oc2ccccc2n1CCc1ccccc1	4% (inactive)
Cc1ccccc1C(=O)Nc1c(C(=O)N2CCCC2)cnn1-c1ccccc1	8% (inactive)
Cc1nc2ccccc2c(=O)n1NC(=O)c1c(O)c2c(n(CC(C)C)c1=O)CCCC2	0% (inactive)
CCN(CC)c1ccc(NC(=O)c2cncc(Br)c2)cc1	0% (inactive)
Cc1cc(C)n2nc3nc(N4CCCCC4)nc(-c4ccco4)c3c2n1	25% (inactive)
COc1ccc(S(=O)(=O)N(CCN2CCOCC2)Cc2cc(OC)ccc2OC)cc1	4% (inactive)
CCOC(=O)C1=C(NC#N)OC(C)=C(C)C1c1ccc(O)cc1 (centres undefined)	0% (inactive)
O=c1oc2ccccc2c(O)c1C=NCc1ccccn1	0% (inactive)
Cc1nc(/N=C\N(C)C)sc1C(=O)Nc1ccccc1	0% (inactive)
CCN(C(=O)COC(=O)c1cc(C)n(-c2ccc(F)cc2)c1C)C1CCS(=O)(=O)C1 (centres undefined)	1% (inactive)
CCCNC(=O)c1cc(S(=O)(=O)N2CCc3ccccc32)ccc1F	0% (inactive)
O=c1[nH]c2ccccc2n1CCCN1CCN(C(c2ccccc2)c2ccccc2)CC1	1% (inactive)
O=S(=O)(c1ccc(Oc2ccc(-c3nnco3)cc2)nc1)N1CCC(Cc2ccccc2)CC1	0% (inactive)
Cc1c(NC(=O)c2noc3c2CCc2ccccc2-3)c(=O)n(-c2ccccc2)n1C	0% (inactive)
Cc1ccc(Nc2cc(C)nc3ncnn23)c(Cl)c1	0% (inactive)
O=C(O)CCN(CCC(=O)O)c1nnc(SCc2ccccc2)s1	2% (inactive)
O=C(Oc1ccccc1)c1cccc(COC(=O)c2cnccn2)c1	5% (inactive)
Cc1cc(CN2CCN(CCC#N)CC2)c(O)c(C2(C)CCCCC2)c1	0% (inactive)
CCOC(=O)c1[nH]c(C)c(C(=O)NCC2CCCO2)c1C (centres undefined)	0% (inactive)
C/C=C(/C(=C/C)c1ccc(O)cc1)c1ccc(O)cc1	0% (inactive)
COc1ccccc1N1CC(O)=C(c2nc3ccccc3c(=O)[nH]2)C1=N	13% (inactive)
Cc1nc(C)c(C(=O)Nc2ccc(C)c(F)c2)o1	5% (inactive)
COc1ccc(C(C(C(=O)c2ccco2)N2CCOCC2)N2CCOCC2)cc1 (centres undefined)	11% (inactive)
COc1ccc(NC(=O)c2cnc3n(c2=O)CCS3)cc1OC	0% (inactive)

SMILES	inhibition
CCOc1ccccc1-n1c(SCC(=O)NCc2ccco2)nnc1-c1ccncc1	1% (inactive)
Cc1c(C(=O)NCc2ccccn2)sc2nc(-c3ccc(F)cc3)cn12	0% (inactive)
CCN1CCCC1CNCc1ccc(Cl)cc1Cl (centres undefined)	0% (inactive)
COc1ccc(OC)c(CNC(=O)COc2cc(=O)n(C)c3ccccc23)c1	0% (inactive)
Cc1cc(NC(=O)CSc2nnc(C3CC3)n2C)no1	0% (inactive)
N#Cc1nc(COc2ccccc2)oc1NCCN1CCOCC1	0% (inactive)
CC(Sc1n[nH]c(=O)[nH]c1=O)C(=O)OCc1ccccc1 (centres undefined)	2% (inactive)
CN(C)c1ccc(CNn2cnnc2)cc1	2% (inactive)
Cc1nc(N)[nH]c(=O)c1CCC(=O)OCC(C)C	0% (inactive)
COc1ccc(S(=O)(=O)NCC(c2cccnc2)N2CCN(c3ccc(F)cc3)CC2)cc1C (centres undefined)	0% (inactive)
CCOC(=O)CSc1nnc([C@H](C)NC(=O)OC(C)(C)C)o1	0% (inactive)
CCCCC(NS(=O)(=O)c1ccc(OC)cc1)C(=O)O (centres undefined)	0% (inactive)
Cc1cccc(OCC(=O)N2CCN(C(=O)Cc3ccccc3)CC2)c1	1% (inactive)
CCC(C)(C)NC(=O)C(OC(=O)c1ccco1)c1ccccc1OC (centres undefined)	0% (inactive)
CCN(CCNC(=O)CS(=O)(=O)Cc1nc(-c2cccc(OC)c2)oc1C)c1ccccc1	0% (inactive)
CCCOc1cccc(-c2nnc(N)s2)c1	0% (inactive)
CN(C1CCS(=O)(=O)C1)S(=O)C12CC3CC(CC(C3)C1)C2 (centres undefined)	3% (inactive)
Cc1ccc(CNC(=O)C2CC(=O)OC23CCCC3)c(C)c1 (centres undefined)	0% (inactive)
c1ccc2c(c1)CNC1(CCCCC1)C2	3% (inactive)
O=C(Nc1ccc2c(c1)nc1n2CCN(Cc2ccccc2)C1)c1cccs1	0% (inactive)
COc1ccc(CCN2C(=O)CCC2(C)C(=O)NCc2cccnc2)cc1OC (centres undefined)	0% (inactive)
CCSc1nnc(NC(=O)CSc2nnc(Cc3cccn3C)n2-c2ccc(C)cc2)s1	5% (inactive)
CCOc1ccc(C(=O)CN2CCN(S(=O)(=O)c3ccc(OC)cc3)CC2)cc1	1% (inactive)
CCOC(=O)N1CCN(Cc2ccccc2F)CC1	19% (inactive)
COc1ccc(OC)c(-n2nnnc2SCC(=O)NCc2ccc3c(c2)OCO3)c1	0% (inactive)
COc1ccccc1-n1c(SCC(N)=O)nnc1-c1ccccc1	0% (inactive)

SMILES	inhibition
CN(C)CCSc1nnc2sc3ccccc3n12	8% (inactive)
CCCCc1nc(NCCN2CCOCC2)c(C#N)c2c1COC(C)(C)C2	0% (inactive)
CCCNS(=O)(=O)c1ccc(OCC(=O)Nc2ccccc2F)cc1	0% (inactive)
CSc1nsc(SCC(=O)N2CCc3ccccc32)n1	8% (inactive)
COc1ccc(C)cc1NC(=O)COCC(=O)O	0% (inactive)
CC(CN1CCCCC1)OC(=O)c1ccc2c(c1)OCO2 (centres undefined)	0% (inactive)
COc1ccc(C(=O)N2CCOCC2)cc1Br	6% (inactive)
CCCCSc1nnc([C@H](C)NC(=O)OC(C)(C)C)o1	2% (inactive)
CC(=O)Nc1nnc(SCC(=O)NCC2CCCO2)s1 (centres undefined)	0% (inactive)
O=C(CCOc1ccccc1)NCc1ccccc1	0% (inactive)
CC(C)CSc1nc2ccccc2n1CC(N)=O	5% (inactive)
COc1ccc(S(=O)(=O)Nc2ccc3c(c2)OCO3)cc1Cl	5% (inactive)
O=C(O)C1C2C=CC3(CN(C4CCCC4)C(=O)C13)O2 (centres undefined)	4% (inactive)
c1ccc(-c2noc(C34CC5CC(CC(C5)C3)C4)n2)nc1	6% (inactive)
C=CCSc1nc(N)c2c(C)c(C)sc2n1	0% (inactive)
COc1ccc(OC)c(-c2nnc(SCC(=O)NC3CCCCC3)o2)c1	0% (inactive)
COc1cccc(C(=O)OCn2nnc3ccccc3c2=O)c1	0% (inactive)
Cc1onc(-c2ccccc2)c1C(N)=O	0% (inactive)
COc1nc2ccc(C)cc2cc1-c1noc(-c2cccnc2)n1	4% (inactive)
CC(C(=O)O)c1ccc(-c2ccccc2)c(F)c1 (centres undefined)	0% (inactive)
CCCN1CCN(CCCNC(=O)Cn2nc(-c3ccc(Cl)cc3)ccc2=O)CC1	0% (inactive)
N#CCCN(Cc1cccnc1)C(=O)Nc1ccc(Cl)c(Cl)c1	1% (inactive)
Cn1c(SCC(=O)O)nnc1C1CCCCC1	1% (inactive)
COc1ccc(CCNC(=O)C2CCN(S(=O)(=O)c3cc(OC)ccc3OC)CC2)cc1	0% (inactive)
Cc1cc(C)n2nc(SCc3nc4ccccc4[nH]3)nc2n1	6% (inactive)
COCCCNC(=O)c1ccc(CS(=O)(=O)c2ccc(OC)cc2)o1	9% (inactive)
